Compound activity (PubChem)
A selection: hits, their analogues and other compounds. The true share with any hit is near 21%.
DT40 TDP1 CPT – DT40-hTDP1 cell growth loss with CPT; hit rate 12% among 420,000; Potency, µM (top dose mostly 46.2 µM), for inactives: at the highest dose activity change, negative = growth inhibition, actives largely listed as inhibitors; chicken DT40 Tdp1-/-;hTDP1 cells + 20 nM CPT, ATP luminescence, 48 h; AID 686979; note: potency is the fitted concentration of half-maximal effect; % is set by controls: 0 for no effect and ±100 for the full control effect; nearly all actives have a fitted effect of over 55% in size
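Chicken DT40 Tdp1-/- cells stably complemented with human TDP1 were seeded at 400 cells/well in medium containing 20 nM camptothecin, exposed to pin-transferred compounds, and grown at 37 °C for at least 48 hr. Viability was read as ATP luminescence.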
D3 antag – blocks the human D3 dopamine receptor; hit rate 2.5% among 360,000; D3R cells, DiscoveRx beta-arrestin luminescence, antagonist mode; hits give low values; P35462; max response, negative = inhibition, %; in the data active = max response below about -50%; inconclusive = no clear call, values can overlap the other calls; note: % is set by controls: 0 for no effect and ±100 for the full control effect
Target sequence (P35462 whole entry, looked up): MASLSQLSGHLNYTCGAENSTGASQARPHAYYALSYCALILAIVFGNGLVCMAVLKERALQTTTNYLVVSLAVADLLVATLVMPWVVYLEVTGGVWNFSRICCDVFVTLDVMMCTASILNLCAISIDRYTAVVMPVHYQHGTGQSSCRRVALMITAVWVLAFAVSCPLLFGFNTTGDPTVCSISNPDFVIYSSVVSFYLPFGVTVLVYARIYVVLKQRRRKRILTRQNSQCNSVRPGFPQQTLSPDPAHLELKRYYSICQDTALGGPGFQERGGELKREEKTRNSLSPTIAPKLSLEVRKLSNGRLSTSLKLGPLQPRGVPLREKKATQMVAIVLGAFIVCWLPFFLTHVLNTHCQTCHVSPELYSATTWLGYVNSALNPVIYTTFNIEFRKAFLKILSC
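Cells plated overnight at 1500 cells/well, then exposed to library compounds with dopamine controls for 90 minutes at 37 degrees C. DiscoveRx reagent added for 30–60 minutes at room temperature; luminescence read, quantitative HTS format.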
IL-1B inflam inh – blocks inflammasome-driven IL-1 beta release | activity change, % at 57.5 µM | THP-1 LPS/ATP IL-1B secretion, AlphaLISA, 16 h; hits give low values | hit rate 4.7% among 360,000; in the data active = activity change below about -50%; inconclusive = mostly about -30% to -49%; note: % is set by controls: 0 for no effect and ±100 for the full control effect
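Secreted IL-1B measured by AlphaLISA bead assay after 16 h compound exposure of THP-1 cells; compounds (final up to 57.5 uM) added 1 h before LPS (250 ng/mL) and ATP (1.25 mM) stimulation; lower signal means less secretion.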
DT40 TDP1 no CPT – qHTS for Inhibitors of human tyrosyl-DNA phosphodiesterase 1 (TDP1): qHTS in cells in absence of CPT; DT40 Tdp1-/- hTDP1 cells, no CPT, ATP luminescence, 48 h; Potency, µM (highest dose often 46.2 µM), for inactives: top-dose activity change, negative = growth inhibition, most hits filed as inhibitors; hit rate 15% among 420,000; AID 686978, 2013; note: potency is the fitted concentration of half-maximal effect; % is set by controls: 0 for no effect and ±100 for the full control effect; nearly all actives have a fitted effect of over 55% in size
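Luminescent ATP content (CellTiter-Glo) served as the growth readout. Knockout chicken DT40 cells expressing human TDP1 were exposed to compounds without camptothecin for a minimum 48 hr at 37 °C.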
D3 ag – agonists of human D3 dopamine receptor; P35462; D3R DiscoveRx beta-arrestin cells, luminescence, 90 min; max activation, %; hit rate 0.58% among 410,000; AID 652048; in the data active = max activation above about 30%; note: 0% is about no effect
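Agonist mode: compounds and dopamine controls were applied to plated cells for 90 min at 37 degrees C after an overnight attachment at 1500 cells/well. Luminescent read-out followed 30 - 60 minutes at room temperature with DiscoveRx detection reagent.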
ClpP mod – qHTS Assay for Activators of ClpP | purified B. subtilis ClpP, FRET peptide cleavage, 20 min | Potency, µM (titrated, usually from 57.5 µM), for the others: top-dose activity change, negative = active | hit rate 1.9% among 340,000 | AID 651965, 2013; active = well fitted falling curve with a large enough effect; inconclusive = small, poorly fitted or top-dose-only effect; inactive = no such curve, though single readings can be large or run the other way; note: potency is the fitted concentration of half-maximal effect; the source files actives as falling curves though it sought activators and does not explain the sign; nearly all actives have a fitted effect of over 65% in size
Target sequence (P80244 whole entry, looked up): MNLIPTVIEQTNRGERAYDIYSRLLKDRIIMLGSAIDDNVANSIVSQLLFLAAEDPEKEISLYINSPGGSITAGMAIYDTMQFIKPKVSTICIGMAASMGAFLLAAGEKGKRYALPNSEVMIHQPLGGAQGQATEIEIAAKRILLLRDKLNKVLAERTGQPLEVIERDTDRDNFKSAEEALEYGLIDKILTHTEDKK
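FRET quenching reversal measured ClpP activation: 10 microg/mL B. subtilis ClpP at pH 8 with the FRET-FV decapeptide, read at 430 nm after 320 nm excitation. The 20-min minus 0-min signal was scaled between DMSO/no-enzyme wells and ADEP (5.8 microM final).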
Starred values were filed as active, the others as inactive; u = inconclusive; x = no result given; ! = a repeat was not active. Unless noted, calls come from the whole dose curve; as a rule, active = well fitted inhibition curve with a large enough effect; inconclusive = small, poorly fitted or top-dose-only effect; inactive = flat fitted curve, though single readings scatter.

SMILES	DT40 TDP1 CPT	D3 antag	IL-1B inflam inh	DT40 TDP1 no CPT	D3 ag	ClpP mod
CCOC(=O)/C(C#N)=C1/SC(CCO)C(=O)N1c1ccccc1 (stereo not drawn)	u	15	0	u	1	-1%
CCNCC(=O)N1c2ccccc2CCc2ccc(NC(=O)OC(C)C)cc21	u	-23	-66*	16µM*	-20	x
NC(=O)c1ccc(NC(=O)COC(=O)CCC(=O)c2ccc(Cl)cc2)cc1	0%	10	10	6%	0	2%
COC(=O)c1ccc(N2C(=O)CC(SCC(=O)Nc3ccc(OC)cc3)C2=O)cc1 (stereo not drawn)	15µM*	-4	5	5.2µM*	1	-1%
CCCCOc1ccc(C(=O)N/C(=C\c2ccc(Br)cc2)C(=O)NC2CCCCC2)cc1	5.2µM*	x	x	u	-10	-5%
Nc1c2c(nc3ccc(Br)cc13)N(c1ccccc1)CC2	u	-5	-21	u	-6	u
CCN(CC)c1ccc(C(=O)NCc2ccc3c(c2)CCN3C(C)=O)cc1	-3%	x	x	-21%	-1	-4%
COc1ccc(Nc2nc(-c3sc(N)nc3C)cs2)cc1	u	-9	-29	u	-5	1%
CCOc1ccc(CN2CCc3nc(N4CCN(c5ccccc5OC)CC4)ncc3C2)cc1OC	9.2µM*	x	x	10µM*	-2	-4%
CC(C)[C@H]1COCCS(=O)(=O)N1Cc1ccccc1	u	-15	13	10µM*!	0	-2%
CCN(c1ccccc1)S(=O)(=O)c1csc(C(N)=O)c1	u	21	12	-29%	5	x
COc1ccc(C(=O)Nc2ccc(S(=O)(=O)N3CCOCC3)cc2)cc1	-3%	2	12	-21%	3	0%
CC(C)CCNC(=O)c1ccc(Cn2c(SCC(=O)NC(C)C)nc3ccccc3c2=O)cc1	u	x	x	u	-1	1%
O=C(N/N=C/c1cc(Br)c(O)c(Br)c1)c1cc2c(ccc3ccccc32)o1	13µM*	-6	-23	u	0	-2%
O=C(/C=C/c1ccc2c(c1)OCO2)c1ccc(O)cc1O	u	u	-95*	u	-20	x
Cc1ccc(NC(=O)CCCc2nc3ccccc3c(=O)[nH]2)c(Cl)c1	18µM*	-1	4	15µM*	0	-3%
CC(C)C[C@@H](CN1CCCC1CN1C(=S)NC[C@@H]1Cc1ccc(O)cc1)N1C[C@H](Cc2ccc(O)cc2)N(CC2CCCCCC2)C1=S (stereo partly drawn)	15µM*	u	-83*	8.2µM*	-26	0%
CCOC(=O)c1cc(CC)sc1NC(=O)COc1ccccc1C	8%	x	x	2%	2	0%
CC1CCc2sc(C(=O)NN=C3CCCC3)cc2C1 (stereo not drawn)	-10%	9	-3	-29%	-4	-1%
Cc1cccc(C(=O)NCCC(=O)Nc2ccc(C#N)cc2)c1	-7%	0	-3	-5%	-2	x
Cc1cccc(N2CCN(Cc3cn(C)nc3-c3ccccc3F)CC2)n1	1.8µM*	-4	0	2.6µM*	-11	x
O=C1C=CC(=O)N1c1ccc(-c2nc3ccccc3o2)cc1	1.8µM*	-9	-22	1.6µM*	-1	9%
COc1cccc(-c2cc(C(F)(F)F)nc(-n3cc(Cl)cn3)n2)c1	u	-7	x	16µM*	4	32µM*
CCOc1ccc(-c2cc(-c3nc(-c4cc(OC)c(OC)c(OC)c4)no3)[nH]n2)cc1Cl	5.8µM*	x	x	3.3µM*	2	-26%
c1ccc(COc2ccc(CNCc3cccs3)cc2)cc1	u	-19	-8	13µM*	-9	1%
SMILES	DT40 TDP1 CPT	D3 antag	IL-1B inflam inh	DT40 TDP1 no CPT	D3 ag	ClpP mod
Cc1cccc(C)c1Nc1c(-c2ccccn2)nc2ccccn12	6.5µM*	-17	32	6.5µM*	-19	-5%
O=S1c2ccccc2Sc2ccccc21	-10%	-9	10	-7%	4	-3%
CCOc1cccc(C2c3[nH]c4ccccc4c3CCN2C(=O)CSc2ccccc2)c1 (stereo not drawn)	u	x	x	u	-15	-4%
OCCN1CCN(c2ncnc3c2c(-c2ccccc2)cn3-c2ccc(F)cc2)CC1	u	-75*	-97*	26µM*	-20	0%
COc1ccc(C(C)(O)c2nc(-c3ccc(OC)c(OC)c3)cs2)cc1 (stereo not drawn)	23µM*	15	-21	u	-3	-6%
O=C(N/N=C/c1cn(-c2ccccc2)nc1-c1cc2ccccc2o1)c1c[nH]c2ccccc12	u	7	-60*	4.6µM*	1	x
CCOC(=O)N1CCN(C(=O)CSc2ccc3nnc(-c4cccnc4)n3n2)CC1	u	-98*	-28	18µM*	-23	x
O=C(N/N=C/c1ccnc2ccccc12)c1ccccc1O	3.3µM*	u	-20	12µM*	-30	-1%
COC(=O)Cc1ccc(OC2(C)CCN(Cc3ccccc3)C2)cc1 (stereo not drawn)	-21%	-89*	0	-18%	-12	1%
COCCn1c(-c2ccccc2)c(C)n2c3c(=O)n(C)c(=O)n(C)c3nc12	x	x	x	x	4	1%
O=C(O)[C@@H]1CCCN1C(=O)CCc1c[nH]c2ccccc12	-7%	1	43	-1%	-1	-7%
CCOC(=O)/C(C)=C1\NC(C)(C)Cc2ccccc21	-23%	-1	5	u	1	-1%
COC(=O)c1sccc1NC(=O)CC1C(=O)NCCN1C(=O)c1ccc(F)cc1 (stereo not drawn)	12%	20	27	10%	0	0%
Cc1ccc2nc(/C(C#N)=C/c3ccc(-c4cccc([N+](=O)[O-])c4)o3)[nH]c2c1	u	-7	0	u	-14	1%
CN1CCN(c2ccc3c(c2)OC[C@@H](Cc2ccccc2)NS3(=O)=O)CC1	-17%	-25	0	u	-6	-4%
